Source: the supplement of paper PMC10849652
The full data set covers some 7,900 targets. This sample favours those with a hit. About 0.6% of all pairs of compound and target were hits.

How the values were obtained:
Test in all cases: log2 fold change, soluble protein after heating vs DMSO (PISA); higher = thermal stabilisation; K562 cells, 10 uM, 30 min; active = over 0.2 and 3.5 SD of the protein, either way, in both replicates (recomputed)
bafetinib = compound: Cc1ccc(NC(=O)c2ccc(CN3CC[C@H](N(C)C)C3)c(C(F)(F)F)c2)cc1Nc1nccc(-c2cncnc2)n1 [bafetinib]
Method in brief: (§1)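 K562 cells at 2×10^6 cells/mL were treated with 10 μM compound for 30 min. Aliquots were heated for 3 min across 48°C-58°C, pooled, and extracted in PBS with 0.5% NP-40 at 4°C; soluble protein was the supernatant after 21,000xg for 90 min. Soluble protein was quantified by TMTpro 16plex LC-MS/MS with channel sums equalised, and reported as log2 fold change in thermal stability against DMSO controls, with values from duplicates.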

[1] = compound: Cc1cccc(CC(=O)N2CCc3c2ccc(-c2cn(C)c4ncnc(N)c24)c3F)n1
Method in brief: as §1

nilotinib = compound: Cc1cn(-c2cc(NC(=O)c3ccc(C)c(Nc4nccc(-c5cccnc5)n4)c3)cc(C(F)(F)F)c2)cn1 [nilotinib]
Method in brief: as §1

[2] = compound: Cc1nc(Nc2n[nH]c3c2CN(C(=O)N[C@H](CN(C)C)c2ccccc2)C3(C)C)c2sccc2n1
Method in brief: as §1

dasatinib = compound: Cc1nc(Nc2ncc(C(=O)Nc3c(C)cccc3Cl)s2)cc(N2CCN(CCO)CC2)n1 [dasatinib]
Method in brief: as §1

[3] = compound: Cc1ncc(-c2ccnc(Nc3ccc(S(C)(=O)=O)cc3)n2)n1C(C)C
Method in brief: as §1

[4] = compound: Cn1cc(-c2ccc3c(c2)CCN3C(=O)Cc2cccc(C(F)(F)F)c2)c2c(N)ncnc21
Method in brief: as §1

[5] = compound: Cn1cc(-c2ccc3nnc(C(F)(F)c4ccc5ncccc5c4)n3n2)cn1
Method in brief: as §1

tipifarnib = compound: Cn1cncc1[C@@](N)(c1ccc(Cl)cc1)c1ccc2c(c1)c(-c1cccc(Cl)c1)cc(=O)n2C [tipifarnib]
Method in brief: as §1

mubritinib = compound: FC(F)(F)c1ccc(/C=C/c2nc(COc3ccc(CCCCn4ccnn4)cc3)co2)cc1 [mubritinib]
Method in brief: as §1

[6] = compound: NC(=O)Nc1cc(-c2cccc(F)c2)sc1C(=O)N[C@H]1CCCNC1
Method in brief: as §1

[7] = compound: NC(=O)c1cnc(N[C@@H]2CCCC[C@@H]2N)nc1Nc1cccc(-n2nccn2)c1
Method in brief: as §1

[8] = compound: NC1(c2ccc(-c3nc4ccn5c(=O)[nH]nc5c4cc3-c3ccccc3)cc2)CCC1
Method in brief: as §1

[9] = compound: NCC(=O)Nc1ccc(-n2nc(C(F)(F)F)cc2-c2ccc3c(ccc4ccccc43)c2)cc1
Method in brief: as §1

entinostat = compound: Nc1ccccc1NC(=O)c1ccc(CNC(=O)OCc2cccnc2)cc1 [entinostat]
Method in brief: as §1

vorinostat = compound: O=C(CCCCCCC(=O)Nc1ccccc1)NO [vorinostat]
Method in brief: as §1

citarinostat = compound: O=C(CCCCCCNC(=O)c1cnc(N(c2ccccc2)c2ccccc2Cl)nc1)NO [citarinostat]
Method in brief: as §1

silmitasertib = compound: O=C(O)c1ccc2c(c1)nc(Nc1cccc(Cl)c1)c1ccncc12 [silmitasertib]
Method in brief: as §1

[10] = compound: O=C1NC(=O)C(c2cnc3ccccn23)=C1c1cn2c3c(cc(F)cc13)CN(C(=O)N1CCCCC1)CC2
Method in brief: as §1

[11] = compound: c1cc(OCCN2CCCCC2)cc(-c2n[nH]c3ccc(-c4nnc[nH]4)cc23)c1
Method in brief: as §1

Measured: log2 fold change

CALCOCO2 isoform 4 (UniProt Q13137)
inactive: [1] -0.061 | nilotinib -0.039 | [2] 0.038 | dasatinib 0.01 | [3] 0.1 | [4] -0.013 | [5] -0.035 | tipifarnib -0.015 | mubritinib -0.025 | [6] -0.017 | [7] -0.075 | [9] -0.185 | entinostat -0.006 | vorinostat -0.006 | citarinostat 0.035 | silmitasertib 0.047 | [10] 0.071 | [11] -0.034
active: bafetinib -0.647 | [8] -0.324

COMT (UniProt P21964)
Sequence of UniProt P21964 (P21964 whole entry, looked up): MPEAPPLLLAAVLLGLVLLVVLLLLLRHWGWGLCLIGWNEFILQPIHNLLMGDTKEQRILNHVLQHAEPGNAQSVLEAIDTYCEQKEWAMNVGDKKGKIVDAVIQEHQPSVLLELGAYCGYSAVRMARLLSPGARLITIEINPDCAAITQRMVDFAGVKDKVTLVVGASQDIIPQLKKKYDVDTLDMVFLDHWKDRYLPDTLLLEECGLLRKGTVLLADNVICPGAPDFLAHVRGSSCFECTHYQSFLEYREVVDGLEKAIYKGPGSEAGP
active: [7] 0.356
inactive: bafetinib 0.011 | [1] -0.019 | nilotinib 0.01 | [2] 0.119 | dasatinib 0.03 | [3] 0.009 | [4] 0.073 | [5] 0.031 | tipifarnib 0.002 | mubritinib 0.06 | [6] -0.052 | [8] -0.015 | [9] -0.022 | entinostat -0.022 | vorinostat -0.054 | citarinostat 0.052 | silmitasertib -0.057 | [10] -0.086 | [11] 0.015

COX6B1 (UniProt P14854)
Sequence of UniProt P14854 (P14854 whole entry, looked up): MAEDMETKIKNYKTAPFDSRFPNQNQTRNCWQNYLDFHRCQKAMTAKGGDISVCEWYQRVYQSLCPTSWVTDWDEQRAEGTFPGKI
inactive: bafetinib -0.081 | [1] -0.023 | nilotinib -0.02 | [2] -0.01 | dasatinib 0.019 | [3] -0.027 | [4] 0.228 | tipifarnib -0.044 | mubritinib 0.054 | [6] -0.039 | [7] -0.019 | [8] -0.146 | [9] 0.007 | entinostat 0.085 | vorinostat -0.06 | citarinostat -0.007 | silmitasertib -0.009 | [10] -0.126 | [11] -0.017
active: [5] 0.377

CBX1 (UniProt P83916)
Sequence of UniProt P83916 (P83916 whole entry, looked up): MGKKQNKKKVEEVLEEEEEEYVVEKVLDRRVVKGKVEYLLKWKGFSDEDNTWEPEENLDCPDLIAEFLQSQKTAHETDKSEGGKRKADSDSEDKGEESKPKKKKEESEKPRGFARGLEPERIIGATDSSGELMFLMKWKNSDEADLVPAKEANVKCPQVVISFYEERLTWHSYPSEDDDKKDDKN
inactive: bafetinib -0.037 | [1] -0.025 | nilotinib 0.141 | [2] -0.089 | dasatinib 0.084 | [3] -0.003 | [4] -0.034 | [5] 0.011 | tipifarnib -0.039 | mubritinib 0.066 | [6] 0.02 | [7] -0.032 | [8] 0.025 | [9] 0.004 | entinostat 0.017 | vorinostat -0.036 | citarinostat -0.035 | silmitasertib 0.045 | [10] 0.006 | [11] -0.034

COA6 isoform 2 (UniProt Q5JTJ3)
Sequence of UniProt Q5JTJ3 (Q5JTJ3 whole entry, looked up): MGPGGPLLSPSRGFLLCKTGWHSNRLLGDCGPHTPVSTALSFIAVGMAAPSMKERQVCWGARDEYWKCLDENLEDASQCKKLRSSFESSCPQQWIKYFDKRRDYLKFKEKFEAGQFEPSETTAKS
inactive: bafetinib -0.093 | [1] 0.002 | nilotinib -0.064 | [2] 0.02 | dasatinib -0.017 | [3] 0.012 | [4] -0.097 | [5] 0.035 | tipifarnib -0.008 | mubritinib 0.041 | [6] 0.034 | [7] 0.106 | [8] -0.009 | [9] -0.018 | entinostat -0.003 | vorinostat -0.024 | citarinostat 0.053 | silmitasertib 0.01 | [10] 0.011 | [11] -0.041

CNOT1 (UniProt A5YKK6)
Sequence of UniProt A5YKK6 (A5YKK6 whole entry, looked up): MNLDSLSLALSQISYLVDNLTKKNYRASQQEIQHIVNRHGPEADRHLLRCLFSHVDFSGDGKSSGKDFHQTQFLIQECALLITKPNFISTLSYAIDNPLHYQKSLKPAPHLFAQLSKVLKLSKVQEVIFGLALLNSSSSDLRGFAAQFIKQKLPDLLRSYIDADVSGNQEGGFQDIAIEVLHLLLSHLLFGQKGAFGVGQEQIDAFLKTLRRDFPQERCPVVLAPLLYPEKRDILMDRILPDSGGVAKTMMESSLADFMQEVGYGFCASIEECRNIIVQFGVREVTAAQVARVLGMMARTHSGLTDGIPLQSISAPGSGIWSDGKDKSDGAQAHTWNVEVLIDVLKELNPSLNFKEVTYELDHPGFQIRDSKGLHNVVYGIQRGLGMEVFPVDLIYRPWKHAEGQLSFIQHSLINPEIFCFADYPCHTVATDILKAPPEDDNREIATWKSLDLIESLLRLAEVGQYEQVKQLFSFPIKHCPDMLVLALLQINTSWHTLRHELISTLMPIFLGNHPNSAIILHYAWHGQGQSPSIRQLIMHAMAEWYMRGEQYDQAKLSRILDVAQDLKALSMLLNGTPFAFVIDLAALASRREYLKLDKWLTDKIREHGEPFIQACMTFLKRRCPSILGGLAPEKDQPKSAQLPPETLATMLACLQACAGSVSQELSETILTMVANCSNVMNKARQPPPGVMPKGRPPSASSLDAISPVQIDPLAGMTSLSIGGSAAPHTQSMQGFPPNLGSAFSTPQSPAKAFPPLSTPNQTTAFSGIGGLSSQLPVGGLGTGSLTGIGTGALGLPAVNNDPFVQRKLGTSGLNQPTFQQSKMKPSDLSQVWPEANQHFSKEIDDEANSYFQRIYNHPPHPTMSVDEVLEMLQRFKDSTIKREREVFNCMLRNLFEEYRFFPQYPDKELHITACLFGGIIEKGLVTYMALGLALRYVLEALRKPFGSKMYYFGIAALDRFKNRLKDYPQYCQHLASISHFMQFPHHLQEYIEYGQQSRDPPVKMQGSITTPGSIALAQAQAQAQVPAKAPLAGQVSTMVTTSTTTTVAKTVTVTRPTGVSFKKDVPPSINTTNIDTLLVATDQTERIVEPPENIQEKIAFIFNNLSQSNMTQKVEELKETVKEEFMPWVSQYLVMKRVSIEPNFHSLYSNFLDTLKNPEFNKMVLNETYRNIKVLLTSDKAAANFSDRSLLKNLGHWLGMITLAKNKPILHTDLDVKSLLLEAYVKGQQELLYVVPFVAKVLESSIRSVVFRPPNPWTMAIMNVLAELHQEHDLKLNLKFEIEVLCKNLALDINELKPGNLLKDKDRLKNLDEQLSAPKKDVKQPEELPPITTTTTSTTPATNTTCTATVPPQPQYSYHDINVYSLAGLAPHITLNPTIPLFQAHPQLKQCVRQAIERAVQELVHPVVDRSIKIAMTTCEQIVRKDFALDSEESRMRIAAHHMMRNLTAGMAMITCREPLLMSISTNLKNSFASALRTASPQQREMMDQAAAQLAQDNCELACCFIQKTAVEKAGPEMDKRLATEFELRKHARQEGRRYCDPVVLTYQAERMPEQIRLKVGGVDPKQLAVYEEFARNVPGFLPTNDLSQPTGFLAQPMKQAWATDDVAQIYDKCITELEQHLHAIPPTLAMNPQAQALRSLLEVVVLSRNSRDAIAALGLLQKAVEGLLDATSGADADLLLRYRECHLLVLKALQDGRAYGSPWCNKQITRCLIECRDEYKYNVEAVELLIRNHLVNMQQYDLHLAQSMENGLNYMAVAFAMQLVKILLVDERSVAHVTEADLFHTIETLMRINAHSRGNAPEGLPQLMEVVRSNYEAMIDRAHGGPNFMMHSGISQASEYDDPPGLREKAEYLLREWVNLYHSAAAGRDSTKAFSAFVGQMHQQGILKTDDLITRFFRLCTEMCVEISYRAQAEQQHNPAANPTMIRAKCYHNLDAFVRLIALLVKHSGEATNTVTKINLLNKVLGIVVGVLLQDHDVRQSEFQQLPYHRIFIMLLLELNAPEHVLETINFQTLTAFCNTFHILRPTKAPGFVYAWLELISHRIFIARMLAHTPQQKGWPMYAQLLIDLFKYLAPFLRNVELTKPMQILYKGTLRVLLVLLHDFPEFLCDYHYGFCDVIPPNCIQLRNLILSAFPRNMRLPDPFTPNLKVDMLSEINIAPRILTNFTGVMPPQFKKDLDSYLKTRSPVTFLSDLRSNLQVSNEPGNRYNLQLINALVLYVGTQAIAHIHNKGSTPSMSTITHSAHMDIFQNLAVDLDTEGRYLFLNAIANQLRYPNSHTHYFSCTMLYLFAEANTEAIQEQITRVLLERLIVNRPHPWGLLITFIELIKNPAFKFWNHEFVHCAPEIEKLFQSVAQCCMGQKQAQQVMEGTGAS
inactive: bafetinib 0.009 | [1] 0.033 | nilotinib -0.066 | [2] -0.058 | dasatinib -0.106 | [3] -0.014 | [4] 0.023 | [5] -0.035 | tipifarnib -0.061 | mubritinib 0.052 | [6] 0 | [7] 0.01 | [8] -0.075 | [9] -0.026 | entinostat 0.024 | vorinostat 0.035 | citarinostat 0.05 | silmitasertib 0.055 | [10] 0.004 | [11] -0.032

CAVIN1 (UniProt Q6NZI2)
inactive: bafetinib 0.114 | [1] 0.004 | nilotinib -0.047 | [2] 0.104 | dasatinib -0.001 | [3] -0.11 | [4] -0.157 | [5] -0.204 | tipifarnib 0.125 | mubritinib -0.067 | [6] 0.034 | [7] -0.07 | [8] 0.046 | [9] 0.074 | entinostat 0.008 | vorinostat 0.004 | citarinostat -0.004 | silmitasertib 0.041 | [10] 0.108 | [11] -0.087

CSTF3 (UniProt Q12996)
Sequence of UniProt Q12996 (Q12996 whole entry, looked up): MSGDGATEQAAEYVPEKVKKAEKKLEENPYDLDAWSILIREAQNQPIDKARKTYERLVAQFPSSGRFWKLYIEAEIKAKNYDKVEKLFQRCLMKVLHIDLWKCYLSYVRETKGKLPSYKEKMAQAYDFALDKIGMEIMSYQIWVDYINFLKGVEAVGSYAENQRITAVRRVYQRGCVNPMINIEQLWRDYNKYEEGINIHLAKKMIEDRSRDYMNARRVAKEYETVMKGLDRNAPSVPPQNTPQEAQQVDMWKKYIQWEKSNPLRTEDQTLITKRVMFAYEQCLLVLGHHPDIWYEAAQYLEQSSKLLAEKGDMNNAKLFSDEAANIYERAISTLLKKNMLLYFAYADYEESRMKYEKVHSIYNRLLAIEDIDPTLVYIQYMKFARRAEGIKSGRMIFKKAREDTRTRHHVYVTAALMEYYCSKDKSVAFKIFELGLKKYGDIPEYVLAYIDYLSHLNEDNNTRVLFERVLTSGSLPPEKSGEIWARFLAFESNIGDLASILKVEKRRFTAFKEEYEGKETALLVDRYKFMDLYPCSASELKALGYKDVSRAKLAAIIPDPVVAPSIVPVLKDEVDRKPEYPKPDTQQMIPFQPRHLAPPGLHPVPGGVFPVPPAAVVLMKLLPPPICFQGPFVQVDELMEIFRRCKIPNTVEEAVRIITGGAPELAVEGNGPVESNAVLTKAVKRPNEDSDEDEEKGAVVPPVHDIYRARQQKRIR
inactive: bafetinib -0.004 | [1] 0.044 | nilotinib -0.044 | [2] 0.176 | dasatinib -0.021 | [3] 0.158 | [4] -0.009 | [5] -0.01 | tipifarnib 0.009 | mubritinib 0.019 | [6] 0.011 | [7] -0.027 | [8] -0.046 | [9] -0.032 | entinostat -0.032 | vorinostat -0.032 | citarinostat -0.021 | silmitasertib 0.029 | [10] 0.027 | [11] 0.012

CPSF3 (UniProt Q9UKF6)
Sequence of UniProt Q9UKF6 (Q9UKF6 whole entry, looked up): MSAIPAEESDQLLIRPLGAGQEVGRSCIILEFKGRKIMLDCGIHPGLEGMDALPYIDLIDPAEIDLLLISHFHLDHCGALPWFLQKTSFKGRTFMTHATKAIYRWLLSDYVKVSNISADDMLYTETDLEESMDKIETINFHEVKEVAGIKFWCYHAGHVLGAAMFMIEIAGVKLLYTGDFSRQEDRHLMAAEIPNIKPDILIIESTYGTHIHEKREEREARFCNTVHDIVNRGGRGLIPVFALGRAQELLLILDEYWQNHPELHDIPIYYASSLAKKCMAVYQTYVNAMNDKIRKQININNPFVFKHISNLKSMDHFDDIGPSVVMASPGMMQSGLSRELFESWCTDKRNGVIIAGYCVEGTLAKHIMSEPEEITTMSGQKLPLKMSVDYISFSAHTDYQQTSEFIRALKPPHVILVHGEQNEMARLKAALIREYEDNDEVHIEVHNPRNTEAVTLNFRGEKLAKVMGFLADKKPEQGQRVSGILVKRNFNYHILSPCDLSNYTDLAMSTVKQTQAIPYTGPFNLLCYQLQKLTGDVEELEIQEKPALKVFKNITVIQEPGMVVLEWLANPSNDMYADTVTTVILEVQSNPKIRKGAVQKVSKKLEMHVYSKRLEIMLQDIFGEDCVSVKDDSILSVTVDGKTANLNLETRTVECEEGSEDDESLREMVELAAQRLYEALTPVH
inactive: bafetinib -0.052 | [1] 0.041 | nilotinib -0.006 | [2] -0.073 | dasatinib -0.082 | [3] -0.023 | [4] -0.071 | [5] -0.023 | tipifarnib -0.027 | mubritinib 0.02 | [6] 0.001 | [7] -0.05 | [8] -0.032 | [9] -0.058 | entinostat -0.002 | vorinostat 0.016 | citarinostat 0.026 | silmitasertib 0.129 | [10] -0.006 | [11] -0.075

CLUH, A0A494C0R8
inactive: bafetinib 0.016 | [1] -0.445 | nilotinib 0.264 | [2] 0.015 | dasatinib -0.051 | [3] 0 | [4] -0.018 | tipifarnib 0.145 | mubritinib 0.072 | [6] 0.031 | [7] 0.031 | [8] -0.003 | [9] -0.062 | entinostat 0.09 | vorinostat 0.195 | citarinostat -0.026 | silmitasertib 0.046 | [10] 0.118 | [11] -0.08
active: [5] 0.532

CCNT1 (UniProt O60563)
inactive: bafetinib 0.062 | [1] 0.036 | nilotinib 0.027 | [2] -0.272 | dasatinib -0.016 | [3] -0.301 | [4] -0.051 | [5] -0.122 | tipifarnib 0.142 | mubritinib -0.093 | [6] -0.027 | [7] -0.03 | [8] -0.021 | [9] -0.02 | entinostat 0.034 | vorinostat 0.176 | citarinostat 0.053 | silmitasertib 0 | [10] 0.047 | [11] -0.094

CKS1B (UniProt P61024)
Sequence of UniProt P61024 (P61024 whole entry, looked up): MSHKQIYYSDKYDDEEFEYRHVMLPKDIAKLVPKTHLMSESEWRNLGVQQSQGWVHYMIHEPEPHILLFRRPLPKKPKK
inactive: bafetinib -0.065 | [1] -0.06 | nilotinib 0.14 | [2] -0.016 | dasatinib 0 | [3] 0.026 | [4] 0.067 | [5] 0.017 | tipifarnib -0.043 | mubritinib 0.056 | [6] -0.029 | [7] -0.03 | [8] -0.082 | [9] 0.042 | entinostat -0.02 | vorinostat 0.025 | citarinostat 0.009 | silmitasertib 0.063 | [10] -0.084 | [11] -0.067

CSE1L (UniProt P55060)
inactive: bafetinib -0.041 | [1] 0.039 | nilotinib -0.066 | [2] -0.026 | dasatinib -0.08 | [3] 0.012 | [4] -0.005 | [5] 0.007 | tipifarnib -0.101 | mubritinib 0.068 | [6] -0.037 | [7] -0.067 | [8] -0.162 | [9] -0.071 | entinostat 0.05 | vorinostat 0.015 | citarinostat 0.058 | silmitasertib 0.035 | [10] -0.059 | [11] -0.018

CPQ (UniProt Q9Y646)
active: bafetinib -0.207
inactive: [1] 0 | nilotinib 0.017 | [2] 0.053 | dasatinib 0.069 | [3] -0.046 | [4] 0.012 | [5] -0.025 | tipifarnib 0.031 | mubritinib 0.044 | [6] 0.083 | [7] -0.01 | [8] -0.011 | [9] 0.072 | entinostat 0.012 | vorinostat -0.043 | citarinostat 0.038 | silmitasertib -0.004 | [10] 0.03 | [11] 0.009

CLTB (UniProt P09497)
Sequence of UniProt P09497 (P09497 whole entry, looked up): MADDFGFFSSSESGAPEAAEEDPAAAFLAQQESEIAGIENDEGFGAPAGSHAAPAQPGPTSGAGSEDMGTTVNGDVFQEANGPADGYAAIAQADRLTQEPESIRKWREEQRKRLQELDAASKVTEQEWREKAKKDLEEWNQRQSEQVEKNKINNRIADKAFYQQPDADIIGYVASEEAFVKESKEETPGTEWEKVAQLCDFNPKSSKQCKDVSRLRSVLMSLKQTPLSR
inactive: bafetinib 0.095 | [1] 0.002 | nilotinib 0.077 | [2] 0.024 | dasatinib 0.081 | [3] 0.005 | [4] -0.02 | [5] -0.019 | tipifarnib -0.006 | mubritinib -0.016 | [6] 0.088 | [7] 0.101 | [8] 0.043 | [9] 0.117 | entinostat -0.076 | vorinostat 0.003 | citarinostat -0.013 | silmitasertib -0.005 | [10] -0.043 | [11] 0.07

CETN2 (UniProt P41208)
Sequence of UniProt P41208 (P41208 whole entry, looked up): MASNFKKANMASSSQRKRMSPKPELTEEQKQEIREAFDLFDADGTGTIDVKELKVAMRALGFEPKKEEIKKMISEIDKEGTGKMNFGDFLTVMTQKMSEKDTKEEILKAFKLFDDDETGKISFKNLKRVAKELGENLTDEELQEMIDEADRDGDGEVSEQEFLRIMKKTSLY
inactive: bafetinib -0.029 | [1] -0.131 | nilotinib 0.071 | [2] -0.055 | dasatinib 0.081 | [3] -0.001 | [4] -0.013 | [5] 0.03 | tipifarnib 0.216 | mubritinib 0.036 | [6] -0.051 | [7] 0.024 | [8] 0.102 | [9] 0.076 | entinostat -0.033 | vorinostat -0.122 | citarinostat -0.1 | silmitasertib -0.028 | [10] -0.027 | [11] -0.091
